Paper PMC5540273 (PLoS ONE, 2017)

What follows are compounds tested on CDK5. Settings: concentration: 1 μM, replicates: in singlicate; n = 1.
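Note: KINOMEscan kinase panel screen.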

In order of falling “%Inh” value:
1. CS(=O)(=O)c1ccc(-c2c(-c3ncn[nH]3)sc(N3CCOCC3)c2C#N)cc1  38%
2. COc1ccc(C2=C(Nc3cccc(C(=O)O)c3)C(=O)NC2=O)cc1 [SB-390765]  16%
3. CC(=O)Nc1nc2cnc(Nc3cc(NC(=O)c4cccc(CCC#N)c4)ccc3C)nc2s1  12%
4. COC(=O)c1c(-c2ccccc2)c2cc(OC)ccc2c(=O)n1Cc1ccccc1  11%
5. Cc1cccc(-c2nc(-c3ccc(S(C)(=O)=O)cc3)sc2-c2ccnc(NCCc3ccccc3)c2)c1  9%
6. Cn1cncc1-c1ccc2ncnc(Nc3ccc(OCc4ccccc4)cc3)c2c1 [GW320571]  3%
7. Cc1cccc(-c2nc(Nc3ccc4[nH]ncc4c3)c3ccccc3n2)n1 [GW857175]  3%
8. COc1ccc(Nc2nccc(-c3cccc(NC(=O)c4cc5cc(F)ccc5[nH]4)c3)n2)cc1 [GSK1229782]  1%
9. COc1cc2nccc(Nc3ccc(NC(=O)c4ccc(C)cc4)c(O)c3)c2cc1OC.Cl [GW440132]  0%
10. Nc1ncnc2[nH]c(-c3ccccc3)nc12 [AH5015]  0%
11. Cl.NC(=O)c1cccc(Nc2nccc(Nc3ccc(Oc4cccc(Cl)c4)c(Cl)c3)n2)c1 [GW659008]  0%
12. CN(C)CCN(C)C(=O)c1cc(-c2ccncc2)c(-c2ccc(Cl)c(O)c2)o1.Cl.Cl [SB-710397]  0%
13. COc1ccc(Nc2nccc(NCCNC(=O)Nc3ccccc3F)n2)cc1 [GSK1379901]  0%
14. CN1C(=O)C(Nc2ccc(Cl)c(C(=O)O)c2)=C(c2ccc(Cl)cc2)C1=O [SB-404290]  0%
15. COc1cc2ncn(-c3cc(OCC4CCCO4)c(C(N)=O)s3)c2cc1OC (centres unmarked) [GSK204607]  0%
16. COc1ccccc1-c1ccc2c(NC(=O)C3CC3)n[nH]c2n1 [SB-711239]  0%
17. CSc1nn2c(=O)cc(N3CCOCC3)nc2n1Cc1cccc(C(F)(F)F)c1C [GSK2363608]  0%
18. Cc1c(Cn2ccn3c(=O)cc(N4CCOCC4)nc23)cccc1C(F)(F)F [GSK2289044]  0%
19. Cc1ccc(NC(=O)Nc2cccc(Cl)c2)cc1-c1ccc(C(=O)Nc2ccncc2)cc1 [GSK1398468]  0%
20. Cl.Oc1ccc(-c2nc(-c3ccccc3)[nH]c2-c2ccncc2)cc1 [SB-428218]  0%
21. C[C@@H]1CCCCN1c1cc(-c2ccc3c(N)n[nH]c3c2)nc(N)n1 [GSK2258759]  0%
22. COC(=O)c1c(-c2ccccc2)c2cc(C(=O)O)ccc2c(=O)n1Cc1ccccc1  0%
23. Nc1nc(-c2nccs2)c(-c2ccnc3ccccc23)s1 [GW693542]  0%
24. Cc1c(O)cccc1Nc1ccnc2ccc(C(F)(F)F)cc12.Cl [GW466413]  0%
25. O=C(Nc1ccc2c(c1)OCO2)NC1CCN(c2ccnc(Nc3ccc(F)cc3)n2)C1 (centres unmarked) [GSK1379724]  0%
26. Cc1ccccc1-n1cnc2c(N)ncnc21 [SKF-97510]  0%
27. Cc1ccc(C(=O)Nc2ccc(Nc3ccnc4cc(-c5ccccn5)ccc34)cc2O)cc1.Cl [GW440146]  0%
28. COc1cccc(-c2cc(-c3c[nH]nc3-c3ccccn3)ccn2)c1 [GW680338]  0%
29. Clc1cc(Cl)cc(Nc2ccnc(Nc3cc(Cl)cc(Cl)c3)n2)c1 [GSK175726]  0%
30. O=C(Nc1n[nH]c2nc(-c3nccs3)c(Br)cc12)C1CC1 [SB-742251]  0%
31. O=C(Nc1n[nH]c2cc(-c3cccc(F)c3F)ccc12)C1CC1 [SB-733894]  0%
32. Cc1nnc(-c2ccc3occ(-c4ccc(S(C)=O)cc4)c3c2)[nH]1 (centres unmarked)  0%
33. Cc1cccc(-c2nc(C)cc(Nc3ccncc3)n2)n1 [GSK257997]  0%
34. NC(=O)c1nnc2ccccc2c1N  0%
35. O=c1cc(N2CCOCC2)nc2n(Cc3cccc(Cl)c3Cl)ccn12 [GSK2286295]  0%
36. CS(=O)(=O)c1ccc(-c2nc3n(c2-c2ccncc2)CCC3)cc1 [SKF-105942]  0%

Each compound was assayed on CDK7. Settings: concentration: 1 μM, replicates: in singlicate; n = 1.

In order of falling “%Inh” value:
1. COc1cc2nccc(Nc3ccc(NC(=O)c4ccc(C)cc4)c(O)c3)c2cc1OC.Cl [GW440132]  75%
2. CC(=O)Nc1nc2cnc(Nc3cc(NC(=O)c4cccc(CCC#N)c4)ccc3C)nc2s1  39%
3. CS(=O)(=O)c1ccc(-c2c(-c3ncn[nH]3)sc(N3CCOCC3)c2C#N)cc1  31%
4. O=C(Nc1n[nH]c2cc(-c3cccc(F)c3F)ccc12)C1CC1 [SB-733894]  17%
5. COC(=O)c1c(-c2ccccc2)c2cc(OC)ccc2c(=O)n1Cc1ccccc1  15%
6. NC(=O)c1nnc2ccccc2c1N  14%
7. O=C(Nc1n[nH]c2nc(-c3nccs3)c(Br)cc12)C1CC1 [SB-742251]  12%
8. Cc1cccc(-c2nc(Nc3ccc4[nH]ncc4c3)c3ccccc3n2)n1 [GW857175]  8%
9. Clc1cc(Cl)cc(Nc2ccnc(Nc3cc(Cl)cc(Cl)c3)n2)c1 [GSK175726]  5%
10. COc1cc2ncn(-c3cc(OCC4CCCO4)c(C(N)=O)s3)c2cc1OC (centres unmarked) [GSK204607]  4%
11. COc1ccc(Nc2nccc(-c3cccc(NC(=O)c4cc5cc(F)ccc5[nH]4)c3)n2)cc1 [GSK1229782]  4%
12. COc1ccc(C2=C(Nc3cccc(C(=O)O)c3)C(=O)NC2=O)cc1 [SB-390765]  3%
13. Cc1cccc(-c2nc(-c3ccc(S(C)(=O)=O)cc3)sc2-c2ccnc(NCCc3ccccc3)c2)c1  2%
14. Nc1ncnc2[nH]c(-c3ccccc3)nc12 [AH5015]  0%
15. Cl.NC(=O)c1cccc(Nc2nccc(Nc3ccc(Oc4cccc(Cl)c4)c(Cl)c3)n2)c1 [GW659008]  0%
16. CN(C)CCN(C)C(=O)c1cc(-c2ccncc2)c(-c2ccc(Cl)c(O)c2)o1.Cl.Cl [SB-710397]  0%
17. COc1ccc(Nc2nccc(NCCNC(=O)Nc3ccccc3F)n2)cc1 [GSK1379901]  0%
18. CN1C(=O)C(Nc2ccc(Cl)c(C(=O)O)c2)=C(c2ccc(Cl)cc2)C1=O [SB-404290]  0%
19. Cn1cncc1-c1ccc2ncnc(Nc3ccc(OCc4ccccc4)cc3)c2c1 [GW320571]  0%
20. COc1ccccc1-c1ccc2c(NC(=O)C3CC3)n[nH]c2n1 [SB-711239]  0%
21. Cc1c(Cn2ccn3c(=O)cc(N4CCOCC4)nc23)cccc1C(F)(F)F [GSK2289044]  0%
22. Cc1ccc(NC(=O)Nc2cccc(Cl)c2)cc1-c1ccc(C(=O)Nc2ccncc2)cc1 [GSK1398468]  0%
23. Cl.Oc1ccc(-c2nc(-c3ccccc3)[nH]c2-c2ccncc2)cc1 [SB-428218]  0%
24. C[C@@H]1CCCCN1c1cc(-c2ccc3c(N)n[nH]c3c2)nc(N)n1 [GSK2258759]  0%
25. COC(=O)c1c(-c2ccccc2)c2cc(C(=O)O)ccc2c(=O)n1Cc1ccccc1  0%
26. Nc1nc(-c2nccs2)c(-c2ccnc3ccccc23)s1 [GW693542]  0%
27. Cc1c(O)cccc1Nc1ccnc2ccc(C(F)(F)F)cc12.Cl [GW466413]  0%
28. O=C(Nc1ccc2c(c1)OCO2)NC1CCN(c2ccnc(Nc3ccc(F)cc3)n2)C1 (centres unmarked) [GSK1379724]  0%
29. Cc1ccccc1-n1cnc2c(N)ncnc21 [SKF-97510]  0%
30. Cc1ccc(C(=O)Nc2ccc(Nc3ccnc4cc(-c5ccccn5)ccc34)cc2O)cc1.Cl [GW440146]  0%
31. COc1cccc(-c2cc(-c3c[nH]nc3-c3ccccn3)ccn2)c1 [GW680338]  0%
32. Cc1nnc(-c2ccc3occ(-c4ccc(S(C)=O)cc4)c3c2)[nH]1 (centres unmarked)  0%
33. Cc1cccc(-c2nc(C)cc(Nc3ccncc3)n2)n1 [GSK257997]  0%
34. O=c1cc(N2CCOCC2)nc2n(Cc3cccc(Cl)c3Cl)ccn12 [GSK2286295]  0%
35. CS(=O)(=O)c1ccc(-c2nc3n(c2-c2ccncc2)CCC3)cc1 [SKF-105942]  0%
